Molecules are shown by their SMILES. The whole screen tested about 360,000 compounds, of which about 11,000 (3.1%) were called active. Where a call stands in place of a potency, no number is given. Inconclusive results (about 4%) are left out. Calls come from the whole dose curve; as a rule, active = well fitted inhibition curve with a large enough effect; inconclusive = small, poorly fitted or top-dose-only effect; inactive = no such curve, though single readings can be large or run the other way. The full list was thinned out, with actives kept by preference.
Potency is the fitted concentration of half-maximal effect.

The assay addresses Schistosoma mansoni thioredoxin glutathione reductase (TGR) (UniProt Q962Y6). Description: qHTS Assay for the Inhibitors of Schistosoma Mansoni Peroxiredoxins. Note: nearly all actives have a fitted effect of over 60% in size. Conditions: purified TGR, DTNB reduction, TNB absorbance 405 nm; series mostly up to 114 µM. An outline of the steps:
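TGR 20 nM + NADPH 100 uM (dispensed conc.), cpd preinc 15 min RT; start with NADPH (500 uM addition) then DTNB (15 mM addition). Kinetic TNB absorbance, 405 nm filter. Four-parameter Hill fit across titration.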
As for `CCOC(=O)N1CCC(NC(=O)c2cnn(-c3cccc(C)c3)c2C2CCN(C(=O)OC(C)(C)C)CC2)CC1`, the Potency entry is “inactive”.

Take `Oc1c(CN2CCCC2)cc(COCc2ccccc2)c2cccnc12`: the Potency is 22.4 µM (active).

For the compound `COC(=O)c1ccc(COc2ccc(C#N)cc2)o1`, the Potency entry is “inactive”.

For `O=C(O)c1cnn2c(C(F)(F)F)cc(-c3ccccc3)nc12`, the Potency result was “inactive”.

In the case of `CCc1ccccc1N(C)C(=O)C1CCCN(c2ncnc3onc(-c4ccc(F)cc4)c23)C1` (stereo not given), the Potency result was “inactive”.

Turning to `Cc1cccc(NC(=O)c2ccc(F)c(S(=O)(=O)N(C)C3CCCCC3)c2)c1`, the Potency result is “inactive”.

In the case of `Cc1c(C(=O)N2CCCC2)oc2c1-c1nn(CC(=O)NCc3ccc(OC(C)C)cc3)cc1CC2`, the Potency result was “inactive”.

For `Cc1nnc(SCC(=O)NC2CCCC2)s1`, the Potency entry was “inactive”.

Regarding `COc1ccc(NC(=O)CSc2ccc(-c3ccco3)nn2)c(OC)c1`, the Potency is 20 µM (active).

For the compound `Cc1ccc(C)c(N2CCN(CCCNC(=O)Nc3ccc(Cl)cc3)CC2)c1`, the Potency result is “inactive”.

Take `O=C(Nc1nc(-c2ccco2)c(-c2ccco2)s1)c1ccco1`: the Potency was 7.94 µM (active).

As to `COC(=O)c1cccc(N2C(=O)C3C4C=CC(CC4)C3C2=O)c1` (stereo not given), the Potency entry was “inactive”.

Turning to `O=C(NNC(=O)c1ccc(-n2cncn2)c([N+](=O)[O-])c1)c1ccccc1`, the Potency result was “inactive”.

Take `COc1ccc(OCC(=O)Nc2nnc(-c3ccco3)s2)cc1`: the Potency was 28.2 µM (active).

As for `COc1cc(C(=O)NCC(c2ccc(Cl)cc2)N2CCOCC2)cc(OC)c1OC` (stereo not given), the Potency result is “inactive”.

For the compound `Cc1ccc(Cl)cc1N1CCN(C(=O)c2cn(C)c3ccc(S(=O)(=O)N(C)C4CCCCC4)cc3c2=O)CC1`, the Potency entry was “inactive”.

In the case of `CCOc1ccc(-n2c(SCC(=O)NCc3ccccc3)nc3n[nH]c(C)c3c2=N)cc1`, the Potency entry was “inactive”.

With `CC(C)N1C(=O)N(c2ccccc2)C(C)(O)CC1(C)C` (stereo not given), the Potency result is “inactive”.

For `Cc1ccc(CNC(=O)C(=O)c2cn(CC(=O)N3CCCC3)c3ccccc23)cc1`, the Potency entry is “inactive”.

Regarding `Cc1ccccc1CN1C[C@@H]2C[C@@H](c3cn(C)nc3-c3ccccc3)N3CCC[C@@]23C1=O`, the Potency is 7.94 µM (active).

Regarding `Cc1nn(C(C)C(=O)Nc2ccc(C(C)C)cc2)c(=O)c2c1sc1ccccc12` (stereo not given), the Potency result was “inactive”.

`Cc1ccc(C)n1NC(=O)c1ccc([N+](=O)[O-])cc1`: the Potency result was “inactive”.

`CCS(=O)(=O)N1CCc2cc(C(=O)N3CCN(c4ccccc4OC)CC3)ccc21`: the Potency result is “inactive”.

Consider `CN(CCOc1ccccc1)C(=O)c1cc(-c2ccco2)nc2ccccc12`, for which the Potency was 3.16 µM (active).

As to `CC(C)(C)c1ccc(C(=O)NCC(c2ccco2)S(=O)(=O)c2ccc(F)cc2)cc1` (stereo not given), the Potency was 11.2 µM (active).

`Cc1cccc(OCCSc2nc3ccc(NC(=O)COc4ccccc4C)cc3s2)c1`: the Potency result is “inactive”.

With `CCCCc1nn2c(=O)cc(COC(=O)c3ccc(NC(=O)c4ccccc4C)cc3)nc2s1`, the Potency result is “inactive”.

For the compound `Cc1ccc(C)c(NC(=O)Cn2ccn(-c3ccc(F)cc3)c(=O)c2=O)c1`, the Potency result is “inactive”.

Turning to `CCOCCCNC(=O)c1c(NC(=O)c2nc(SC)ncc2Cl)sc2c1CCCC2`, the Potency result is “inactive”.

On to `O=[N+]([O-])c1ccccc1NCc1ccc(Cl)cc1`, for which the Potency entry was “inactive”.

Consider `O=C(Nc1ccccc1N1CCOCC1)c1ccncc1`, for which the Potency entry is “inactive”.

`Cc1nc(-c2ccc(Cl)cc2)sc1C1(C)CC(c2ccccc2F)=NO1` (stereo not given): the Potency entry was “inactive”.

In the case of `O=C(Cn1ncc2c3ccccc3n(Cc3ccccc3)c2c1=O)NC1CCCCCC1`, the Potency entry was “inactive”.

With `COc1ccccc1OCCNC(=O)c1cc([N+](=O)[O-])cc([N+](=O)[O-])c1`, the Potency entry was “inactive”.

Turning to `CN(C)CC1Oc2ccccc2OC1(O)c1ccccc1` (stereo not given), the Potency is 0.355 µM (active).

Take `COc1ccc(CN2CCC(n3nccc3NC(=O)CCCc3ccccc3)CC2)cc1C`: the Potency result is “inactive”.

Regarding `NC(=O)CC[C@@H]1NC(=O)[C@@H]2CCCN2C(=O)c2cc([N+](=O)[O-])cc(F)c2NCCC[C@@H](C(N)=O)NC1=O`, the Potency is 44.7 µM (active).

For the compound `Cc1cccc(C)c1-n1ncc(C(=O)NCCCN2CCCCC2)c1C1CCN(C(=O)OC(C)(C)C)CC1`, the Potency entry was “inactive”.

Regarding `COc1ccc(C2C=C(c3ccc(Br)cc3)Nc3nc(NS(C)(=O)=O)nn32)cc1` (stereo not given), the Potency was 22.4 µM (active).

In the case of `O=C(CSc1ccccc1)Nc1ccc(C(=O)Nc2cccc(O)c2)cc1`, the Potency result was “inactive”.

In the case of `CCc1cnc2c(c1SCC(=O)N1CCC(C)CC1)c(=O)n(C)c(=O)n2C`, the Potency entry is “inactive”.

On to `Cc1ccc(CNC(=O)CCC(=O)N2Cc3ccccc3Oc3ncccc32)cc1`, for which the Potency result was “inactive”.

For `O=C(NCC(c1cccnc1)N1CCc2ccccc21)c1cccc(C(F)(F)F)c1` (stereo not given), the Potency entry was “inactive”.

In the case of `COc1ccc(Cl)cc1NC(=O)CCn1c(=O)c2cccn2c2ccccc21`, the Potency entry is “inactive”.

As to `CCc1ccccc1N1C(=O)CN(S(=O)(=O)CC)CC1(C)C(=O)NC1CCCCC1` (stereo not given), the Potency result was “inactive”.

As to `COc1ccccc1/C=C/C(=O)NC1CC2CCC1C2` (stereo not given), the Potency entry was “inactive”.

On to `COc1ccc(-c2nc(CS(=O)CC(=O)NCc3ccccn3)c(C)o2)cc1` (stereo not given), for which the Potency is 17.8 µM (active).

In the case of `CCOC(=O)c1c(S(=O)(=O)N2CCCC(C(=O)NCc3ccc(F)cc3)C2)c(C)n(CC)c1C` (stereo not given), the Potency result was “inactive”.

In the case of `CN(C)S(=O)(=O)c1cccc(NC(=S)N/N=C/C(=O)c2ccccc2)c1`, the Potency result was “inactive”.

With `C#CCOCCOCCOCCNc1nc(N2CCN(C(=O)[C@H](Cc3ccc(O)cc3)n3cc(C(N)CC(C)C)nn3)CC2)nc(N2CCN(C(=O)[C@H](CCC(=O)O)n3cc(C(N)[C@H](C)CC)nn3)CC2)n1` (stereo not given in full), the Potency entry was “inactive”.

In the case of `CSc1nc(=O)c2c(n1C)NC(=O)CC2c1ccccc1OC(C)C` (stereo not given), the Potency result is “inactive”.

In the case of `C/C(CC1CC(C)(C)OC1=O)=N/Nc1nc(-c2ccccc2)cs1` (stereo not given), the Potency entry is “inactive”.

`COc1ccccc1NC(=O)c1sc2nc(C)c(C(=O)Nc3ccc(Cl)cc3)c(-c3ccc(Br)cc3)c2c1N`: the Potency result was “inactive”.

Turning to `COc1ccc(-c2csc(NC(=O)COC(=O)Cc3ccc(Cl)cc3Cl)n2)cc1`, the Potency entry was “inactive”.

Regarding `Cc1cccc2sc(N(CCCN(C)C)C(=O)CCS(=O)(=O)c3ccccc3)nc12`, the Potency is 10 µM (active).

Consider `COc1ccc(CNC(=O)C2=Cc3cccc(OC)c3OC2)cc1OC`, for which the Potency entry is “inactive”.

Consider `O=C1CC(c2nnc(Cc3ccc(Cl)cc3)o2)CN1c1ccccc1` (stereo not given), for which the Potency entry is “inactive”.

In the case of `Cc1ccccc1-n1nc(C)c2cc(C(=O)NC3CC3)sc21`, the Potency result was “inactive”.

As for `Cc1ccc(CN2CCC(n3nccc3NC(=O)CCCc3ccccc3)CC2)o1`, the Potency result was “inactive”.

As for `Cc1ccc(OCC(=O)Nc2ccc(Cl)c(-c3nc4ccccc4[nH]3)c2)cc1C`, the Potency result is “inactive”.

On to `COc1ccc(OC)c(NC(=O)CSc2nc3ccccc3nc2N2CCCCC2)c1`, for which the Potency result is “inactive”.

Take `Cc1onc(NC(=O)c2ccc([N+](=O)[O-])o2)c1Br`: the Potency is 28.2 µM (active).

Turning to `Cc1ccccc1-n1c(C)cc(/C=C2\NC(=O)NC2=O)c1C`, the Potency result was “inactive”.

Turning to `Cc1ccc(C)c(Cn2c(CCCNC(=O)C3CCCCC3)nc3ccccc32)c1`, the Potency result was “inactive”.

`C=CCn1c(SCc2ccc(C(=O)NCCO)cc2)nc2ccccc2c1=O`: the Potency result was “inactive”.

As for `CCOC(=O)c1cc2c(=O)n3ccccc3nc2n(CCCOC)c1=NC(=O)C(C)Oc1ccccc1` (stereo not given), the Potency result was “inactive”.

As for `Cc1cccc(C(=O)Nc2ccc(-c3nc4ncccc4o3)cc2C)c1`, the Potency entry was “inactive”.

In the case of `Cc1c(Cl)cccc1NC(=O)Nc1ccc(C(=O)N2CCCC2)cc1`, the Potency result is “inactive”.

Regarding `Cn1nc(-c2ccccc2)c2cc([N+](=O)[O-])ccc21`, the Potency result was “inactive”.

As for `Cc1cccc(NC(=O)CSc2nnc(CNC(=O)c3cccc(C)c3)n2-c2ccccc2)c1`, the Potency result is “inactive”.

As to `Cc1cccc(CC(=O)Nc2cccc(-c3cn4cccnc4n3)c2)c1`, the Potency result is “inactive”.

`Cc1ccc2nc(SCC(=O)N3CC(C)OC(C)C3)nc(=O)n2c1` (stereo not given): the Potency entry was “inactive”.

As to `COc1ccc(NC(=O)Cn2c(=O)n(Cc3ccc(C(=O)NCc4ccccc4Cl)cc3)c(=O)c3ccccc32)cc1`, the Potency result was “inactive”.

Regarding `CCOc1cc(C2C(C(=O)OC)=CN(C3CCCC3)C=C2C(=O)OC)cc(Br)c1O`, the Potency is 56.2 µM (active).

On to `Cc1ccc(C2C=C(c3ccc(Cl)cc3)Nc3nc(NC(=O)CCC(=O)O)nn32)cc1` (stereo not given), for which the Potency was 17.8 µM (active).

Source of the values: PubChem BioAssay AID485364 (National Center for Advancing Translational Sciences (NCATS), 2010).
